AmpC detergent – qHTS Inhibitors of AmpC Beta-Lactamase (assay with detergent); P00811; AmpC hydrolysis of nitrocefin, absorbance 480 nm, 0.01% Triton; Potency, µM (series often up to 114 µM), for inactives: at the highest dose activity change, negative = inhibition, usual class: inhibitors; actives 0.041% (n = 370,000); AID 485294, 2010;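 also: 0% = no-compound wells and -100% = no-enzyme wells; nearly all actives have a fitted effect of over 25% in size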
Target sequence (P00811 whole entry, looked up): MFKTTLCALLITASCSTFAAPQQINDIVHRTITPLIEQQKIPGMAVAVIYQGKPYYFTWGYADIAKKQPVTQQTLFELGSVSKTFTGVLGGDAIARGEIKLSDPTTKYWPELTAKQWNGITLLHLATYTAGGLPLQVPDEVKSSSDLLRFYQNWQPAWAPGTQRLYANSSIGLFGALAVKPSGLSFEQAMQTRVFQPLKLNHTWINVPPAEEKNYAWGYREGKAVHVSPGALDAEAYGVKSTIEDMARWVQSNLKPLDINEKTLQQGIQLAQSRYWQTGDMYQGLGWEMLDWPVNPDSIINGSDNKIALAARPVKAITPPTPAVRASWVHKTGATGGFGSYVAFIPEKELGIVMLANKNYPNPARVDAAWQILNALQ
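AmpC (5.3 nM in the dispensed reagent) in 20 mM phosphate pH 7.0 with 0.01% (detergent screen) or 0.0001% Triton X-100 was preincubated with compounds for 15 min at room temperature. Nitrocefin was then added from an 800 uM solution, and hydrolysis was followed at 480 nm.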
Sm TGR block – qHTS Assay for the Inhibitors of Schistosoma Mansoni Peroxiredoxins; Schistosoma mansoni thioredoxin glutathione reductase (TGR), Q962Y6; Potency, µM (highest dose often 114 µM), without a hit: at the top dose activity change, negative = inhibition, actives largely listed as inhibitors; AID 485364, 2010; actives 3% (n = 360,000); purified TGR, DTNB reduction, TNB absorbance 405 nm; also: nearly all actives have a fitted effect of over 60% in size
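First, TGR (20 nM dispensed) and NADPH were mixed with compound. Second, a 15 min room-temperature incubation followed. Third, further NADPH and then DTNB were added to start the reaction. Finally, TNB absorbance was monitored kinetically.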
AmpC inh no detg – qHTS Inhibitors of AmpC Beta-Lactamase (assay without detergent). P00811. AmpC nitrocefin hydrolysis, absorbance 480 nm, 0.0001% Triton. Potency, µM (highest dose often 57.1 µM), without a hit: at the top dose activity change, negative = inhibition, actives largely listed as inhibitors. actives 0.52% (n = 330,000). AID 485341, 2010;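 also: plate controls were no compound for no effect and no enzyme for full effect; nearly all actives have a fitted effect of over 20% in size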
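AmpC (5.3 nM in the dispensed reagent) in 20 mM phosphate pH 7.0 with 0.01% (detergent screen) or 0.0001% Triton X-100 was preincubated with compounds for 15 min at room temperature. Nitrocefin was then added from an 800 uM solution, and hydrolysis was followed at 480 nm.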
* = called active by the depositor; ? = inconclusive; nt = no result shown. Hits are enriched below; roughly 3.3% of the tested compounds scored in any of these assays. Calls follow the shape of the dose curve; as a rule, active = well fitted curve in the direction sought with a large enough effect; inconclusive = small, poorly fitted or top-dose-only effect, or another doubt; inactive = no such curve, though single readings can be large; an effect the other way counts as inactive or inconclusive. Unless noted, % is scaled to controls: 0 for no effect and ±100 for the full control effect; potency is read from the fitted curve at half-maximal effect.

SMILES	AmpC detergent	Sm TGR block	AmpC inh no detg
CCOCc1cc(CN2CCN(c3cccc(C(F)(F)F)c3)CC2)c(O)c2ncccc12	20.5%	-17.4%	nt
CCOc1ccc(C(=O)Nc2ccc(S(=O)(=O)Nc3nccc(C)n3)cc2)cc1OCC	7.1%	2.5%	-32.5%
CCOc1ccccc1C(=O)Nc1ccc(S(=O)(=O)Nc2nccc(C)n2)cc1	-23.4%	31.6µM*	-20.5%
CC(C)NC(=O)NS(=O)(=O)c1cnccc1NC1CC2CCC1C2 (configuration not stated)	1.5%	0.4%	-6.2%
NC(=O)C1=C[C@@H](c2ccc(C(F)(F)F)cc2)C[C@@H](OCCCCO)O1	5.1%	?	38.6%
O=C(/C=C/Sc1ccccc1)c1ccc(Cl)cc1	-12.2%	31.6µM*	-31.2%
O=C(CSc1c2c(nc3cc(Cl)ccc13)CCCC2)NCc1ccccc1Cl	-7.3%	-4.9%	nt
COc1ccccc1OCc1nc(C#N)c(NCCCn2ccnc2)o1	4.7%	44.7µM*	-4.6%
CN(Cc1ccccc1)C(=O)c1ccccc1NC(=O)c1ccco1	-5.1%	-12.3%	4.1%
COc1ccc(CNC(=O)Cn2nc(N3CCN(c4ccccc4)CC3)ccc2=O)c(OC)c1	3.3%	2.8%	nt
CCOc1ccc(S(=O)(=O)NCc2ccc3c(c2)CCN3C(=O)c2ccc(C)cc2)cc1	-4.8%	0.9%	nt
CCOC(=O)c1c(NC(=O)Nc2ccc(F)cc2)sc(C(=O)N(C)C)c1C	-6.4%	0.7%	nt
O=C(/C=C/Sc1ccccc1)c1ccccc1	-2.0%	10µM*	-20.5%
COC(=O)c1ccc(NC(=O)CSc2ncc3c(n2)-c2cc(Cl)ccc2N(Cc2ccccc2)S3(=O)=O)cc1	-3.5%	-1.5%	nt
CCCN(CCC)C(=O)Cn1c(=O)n(CCCCCC(=O)NCc2ccccc2Cl)c(=O)c2sccc21	-4.7%	10.6%	nt
N#C/C(=C/c1ccc2c(c1)OCO2)C(=O)NCCc1c[nH]c2ccccc12	5.8%	-0.1%	0.282µM*
CC(=O)N(C(C)=O)n1c(C)nc2sc3c(c2c1=O)CCCC3	5.9%	nt	2.9%
Cc1ccc(CNC(=O)c2cc3c(s2)-c2c(C)cccc2OC3)cc1	9.9%	3.2%	nt
O=c1c2oc3ccccc3c2n(Cc2cccc(C(F)(F)F)c2)c(=O)n1Cc1ccc2c(c1)OCO2	21.7%	13.2%	nt
O=C(CCC(=O)N1CC2CCCN2c2ccccc21)NCc1ccc(F)cc1 (configuration not stated)	21.2%	3.9%	nt
O=C(NCCc1nc2ccccc2[nH]1)/C(=C/c1ccc2c(c1)OCO2)NC(=O)c1ccccc1Cl	-5.5%	-10.0%	-35.4%
COc1cc(Cl)c(C)cc1Nc1ncnc2c1nc1n2CCCC1	13.2%	8.9%	nt
N#Cc1nc(COc2ccccc2)oc1NCCCn1ccnc1	1.5%	-3.3%	-15.6%
Cc1ccc(CN(C)C(=O)c2ccccc2NC(=O)c2ccccc2)o1	-18.6%	39.8µM*	-16.0%
CC(C)=C(NC(=O)c1ccccc1)C(=O)N1CCOCC1	?	3.8%	-8.0%
SMILES	AmpC detergent	Sm TGR block	AmpC inh no detg
N#Cc1nc(COc2ccccc2Cl)oc1NCc1ccco1	0.8%	22.4µM*	-32.6%
N#CC1=C(N)Oc2cc(N)ccc2C1c1ccc(Cl)cc1 (configuration not stated)	-1.9%	0.5%	11.2µM*
CCCC1=Nc2cc(C(=O)NC3CCCCC3)ccc2Sc2ccc(C)cc21	-5.4%	0.6%	nt
N#CC1=C(N)Oc2cc(N)ccc2C1c1ccc(F)cc1 (configuration not stated)	-11.2%	-7.9%	-34.0%
CC(C)(C)C(=O)Cn1c(=O)n(CCCCCC(=O)NCc2ccccc2Cl)c(=O)c2sccc21	21.9%	8.4%	nt
COCc1cc(CN2CCCC2)c(O)c2ncccc12	-4.5%	?	64.3%
COc1ccc(Nc2ncc3c(n2)CCN(Cc2cc(Br)cs2)C3)c(OC)c1	9.1%	2.6%	nt
C1=CC2c3ccccc3NC(c3ccncc3)C2C1 (configuration not stated)	4.6%	2.51µM*	89.7%
Cc1sc2c(c1C)CN(CCN1CCOCC1)CN2C(=O)c1ccccc1	-1.4%	79.4µM*	27.4%
N#Cc1nc(COc2ccccc2Cl)oc1NCCc1ccccc1	-8.5%	-23.9%	nt
Cc1ccc(-c2nn(C)c(=O)c3ccccc23)cc1S(=O)(=O)NCCCN(C)C	15.7%	6.5%	nt
Cc1cccc(N2CSC3=C(C#N)C(c4ccc(C)o4)CC(=O)N3C2)c1 (configuration not stated)	?	11.2µM*	-45.9%

Screening results as filed in PubChem.
